# An excerpt weighted towards active compounds, which were near 4.1% of everything screened.
# IDE act – human IDE activators in live cells, primary screen, fluorescence polarization, HEK cells, FAbeta-B substrate; Insulin-degrading enzyme (Homo sapiens), P14735; FAbeta-B cleavage; 0% vehicle, 100% cell-free pure enzyme wells; activation, % at 5.96 µM; actives 0.073% (n = 340,000);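 active = activation above the mean of all tested compounds plus 3 SD, set per screening campaign, cut at about 17% in these data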
# M18AAP inhibitor – PfM18AAP inhibitors, malaria aminopeptidase, primary screen, biochemical, QFRET, recombinant enzyme. M18 aspartyl aminopeptidase (Plasmodium falciparum 3D7). H-Glu-NHMec fluorogenic cleavage. inhibition, % at 7.35 µM. actives 1.2% (n = 290,000). AID 1822, 2009;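 active = inhibition above the campaign mean inhibition over all tested compounds plus 3 SD, cut at about 28% in these data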;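 also: 0% = plate median of test compound wells and 100% = 2 mM ZnCl2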
# PolyA inhibitor – polyadenylation inhibitors in yeast reporter cells, primary screen, luminescence, S. cerevisiae; S. cerevisiae SKY197-pL101 polyadenylation reporter, beta-gal luminescence; efflux-impaired pdr1/pdr3 knockout yeast; score 100 = 6 SD above DMSO; activity score, % at 12 µM; actives 0.02% (n = 300,000);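 active = lowest replicate activity score at least 50, where 100 means six control SD above control mean; inconclusive = lowest score under 50 but half or more replicates reach 50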;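 also: yeast exposed to compound for 9 h at 30 °C; higher score means more reporter readthrough which indicates perturbed polyadenylation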
# ALR inh – inhibitors of human ALR sulfhydryl oxidase, primary screen, biochemical, H2O2 detection, HRP-luminol luminescence, single point; inhibition, % (no concentration beside the values); purified ALR, DTT oxidation; actives 3.8% (n = 290,000); AID 485317, 2010;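 active = mean replicate inhibition above about 79%, with every replicate also reaching it, limit read from the data; inconclusive = only one of the two criteria met; inactive = mean below limit and not every replicate reaching it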
# Target sequence (P55789 whole entry, looked up): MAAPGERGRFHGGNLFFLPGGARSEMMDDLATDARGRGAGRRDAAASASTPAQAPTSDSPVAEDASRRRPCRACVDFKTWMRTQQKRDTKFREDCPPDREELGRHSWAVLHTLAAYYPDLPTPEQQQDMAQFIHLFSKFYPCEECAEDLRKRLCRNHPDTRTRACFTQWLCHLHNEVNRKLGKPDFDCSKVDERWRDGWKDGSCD
# CaV13 ICDI inh – Primary screen for inhibitors of IQ motif and Ca2+-dependent inactivation inhibitor domain binding in CACNA1D, Förster resonance energy transfer in living cells, … | HEK cells, CFP/YFP FRET ICDI-IQ, plate reader, 10 min; percent FRET-ratio fall versus neutral wells | inhibition, % at 12.3 µM | actives 0.098% (n = 340,000) | AID 743397;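 active = mean replicate inhibition of at least 30% and at least 1% of replicates passing that level; inconclusive = only one of the two criteria is met; inactive = neither criterion is met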;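 also: 0% = median of the neutral control wells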
# IDE inh – human IDE inhibitors in live cells, primary screen, fluorescence polarization, HEK cells, FAbetaB substrate | inhibition, % at 5.59 µM | Insulin-degrading enzyme (Homo sapiens), P14735 | actives 0.41% (n = 320,000) | FAbetaB cleavage;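 active = percent inhibition above the average of all tested compounds plus 3 SD, set per screening campaign, cut at about 16% in these data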;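 also: IDE supplied by intact live HEK cells; FP after avidin binding of uncleaved biotin substrate so inhibition keeps polarization high; 0% = DMSO wells and 100% = 60 µM reference IDE inhibitor Ii1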
# * hit, by the source's call; ? = inconclusive; / = no result given; + = active, no number.
SMILES,IDE act,M18AAP inhibitor,PolyA inhibitor,ALR inh,CaV13 ICDI inh,IDE inh
O=C(NCc1ccco1)c1cc2sccc2n1Cc1ccccc1,6,12,-9,93*,-8,-5
CC(C)(C)c1ccc(-n2ncc3c2CCCC3NC(=O)c2ccco2)cc1 (centres undefined),/,/,/,/,-6,/
Cc1cccc(-n2c(-c3ccco3)n[nH]c2=S)c1,-10,12,-7,86*,-5,1
CCOC(=O)[C@]12CCC=C1N(Cc1ccccc1)C(=O)[C@H](CC(=O)NCC1CCCCC1)C2,/,/,/,/,-4,/
Cc1n[nH]c(C)c1Sc1ccccc1[N+](=O)[O-],3,1,14,-5,-2,-6
CN1CCC(C)(C(=O)Nc2cccc(Oc3ccccc3)c2)C1 (centres undefined),/,/,/,/,-6,/
Cc1csc2c(N3CCN(C(=O)NC(C)(C)C)CC3)ncnc12,0,-1,-9,-3,-18,1
CC(C)(O)C(=O)NNC(=S)NCc1ccco1,-2,42*,5,0,-7,5
O=C1Nc2ccc(Cl)cc2[C@@](C#CC2CC2)(C(F)(F)F)O1,/,3,-8,-10,/,-4
COc1cc(NC(=O)c2ccc(N3CC4CC(C3)c3cccc(=O)n3C4)c(NC(=O)c3ccncc3)c2)cc(OC)c1OC (centres undefined),-5,14,2,-5,-2,-2
COc1cccc(-n2c(CNC(=O)OC(C)(C)C)n[nH]c2=S)c1,5,11,4,89*,-5,3
COc1ccc(OC)c(S(=O)(=O)Nc2cccc3c(O)cccc23)c1,/,/,16,87*,-20,-1
CCCCN1C(=O)/C(=c2\sc3nc(=O)c(-c4ccccc4)nn3c2=O)c2ccccc21,5,-38,-12,97*,/,2
Cc1cc2nc(-c3ccc(SCC(=O)N4CCN(C(=O)c5ccco5)CC4)nc3)[nH]c2cc1C,-26,1,10,99*,-4,12
O=C(NCc1ccco1)c1ccc(-c2ccc(F)c(F)c2)c2ccoc12,/,/,/,/,-9,/
COC(=O)c1c(NC(=O)/C=C/C(=O)O)sc(C)c1-c1ccc(C)cc1,1,6,-9,98*,1,-2
O=C(Cn1c(=O)oc2cc(S(=O)(=O)N3CCCCCC3)ccc21)NC1CCCCC1,4,/,0,-3,-6,-1
C/C=C/c1ccc(OCC(=O)Nc2cc(Cl)ccc2-n2cncn2)c(OC)c1,3,/,-13,2,-1,3
O=C(O)c1ccc(-n2cccc2/C=C2/SC(=O)N(CC(=O)N3CCCC3)C2=O)cc1,6,12,-1,2,-3,3
CC(C)CCN(CCC(C)C)CC(O)Cn1c2ccccc2c(=O)c2ccccc21 (centres undefined),6,-1,21,-7,+,0
COc1ccc(N2CCN(C(CNC(C)=O)c3ccc4c(c3)OCO4)CC2)cc1 (centres undefined),5,6,7,88*,-4,-1
COc1ccccc1NC(=O)CSCc1cc(=O)n2ccsc2n1,-1,4,0,1,-2,5
O=c1c([N+](=O)[O-])c(O)c2ccccc2n1Cc1ccccc1,-2,11,-4,99*,-18,0
Clc1cccc(CNCCCSc2ncccn2)c1,3,2,13,-8,-2,1
O=c1[nH]c2c(c(=O)[nH]1)CCC2,1,-2,-3,-8,2,0
CC(c1ccco1)N(C(=O)c1ccc(C(F)(F)F)cc1)c1ccccn1 (centres undefined),6,7,-7,2,9,0
CCOC(=O)C1=C(O)/C(=C\c2ccc(OC)c(OC)c2)N=C1C,0,13,21,/,-7,-1
COc1ccc(Nc2nc(OC)nc(OC)n2)cc1,1,-11,-4,14,5,2
Cc1cc2nc(-c3ccc(SCc4ccccn4)nc3)[nH]c2cc1C,-22,-12,-11,98*,1,12
